Here are results for eight compounds from PubChem BioAssay (NCI).

What all share (experiment): NCI-60 one-dose screen, 48 h (100 = growth as untreated, 0 = no growth, -100 = all killed)
Holding throughout (conditions): 10 µM unless noted

Assay [1] has as its system NCI-H23 lung.
Assay [2] relates to NCI-H226 lung.
The test system of assay [3] is NCI-H322M lung.
Assay [4] concerns NCI-H460 lung.
Assay [5] relates to HOP-92 NSCLC.
Assay [6] has as its system NCI-H522 lung.
The test system of assay [7] is A549/ATCC NSCLC.
The test system of assay [8] is 786-0 renal.
The subject of assay [9] is COLO 205 colon.
The test system of assay [10] is DU-145 prostate.
The test system of assay [11] is K-562 leukemia.
Assay [12] has as its system MALME-3M melanoma.
The test system of assay [13] is MDA-MB-231 breast.
Assay [14] concerns RXF 393 renal.
In assay [15] the test system is SF-268 CNS.
The subject of assay [16] is SF-295 CNS.
Assay [17] relates to SF-539 CNS.
Assay [18] has as its system UACC-257 melanoma.
Assay [19] deals with M14 melanoma.
Assay [20] deals with HOP-62 NSCLC.

The structures appear in SMILES notation. About 83,000 compounds went through this panel and 20% of them were active in at least one assay; those are over-represented in the sample as a whole.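 Values shown are percent growth following 48 h exposure of cells in 96-well plates to a single concentration of compound; below 10 was considered active.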 Unmarked numbers belong to inactive results. The source made the active and inactive calls.

For the compound `O=C1OCC2=C1C(c1cccc(F)c1)c1cc3c(cc1N2CCO)CCC3` (centres undefined), the growth in [1] was 24.7%; in [2], 39.6%; in [3], 40.9%; in assay [4] it was 6.75% (active); in [5], 58.5%; in [6], 11.6%. The growth in assay [7] is 17.3%; in [8], 32.3%; in [9] it was -25.6% (active); in assay [10], 2.44% (active); in assay [11], 9.4% (active); in [12], 50.9%. Moreover, the growth in [13] is 26.9%; in assay [14], 32.3%; in assay [15] it was 23.3%; in assay [16] it was -6.45% (active); in assay [17] it was -28.9% (active); in assay [18], 90.1%. In addition, the growth in assay [19] was 7.72% (active).
Turning to `CN(C)CCOc1nc2c3cc([N+](=O)[O-])ccc3nn2c2ccccc12`, the growth is 36.7% in [1]; 65.3% in [2]; 59.6% in assay [3]; 4.99% (active) in [4]; 57.3% in assay [5]; 46.2% in assay [6]. In addition, the growth in assay [7] was 12.7%; in [8], 22.7%; in [9], 33.9%; in assay [10] it was 32.2%; in assay [11], 26.3%; in [12] it was 52.4%. The growth in assay [13] was 66.4%; in assay [14], 24.3%; in assay [15], 56.6%; in assay [16], 9.28% (active); in [17] it was 51.6%; in assay [18], 78.9%. Besides, in assay [19], the growth was 47.3%.
`O=C(Nc1ncc(Cc2ccccc2Cl)s1)c1ccc2c(c1)OCCO2`: the growth in assay [1] is 40.8%; in [2], 30.1%; in [3], 48.9%; in assay [4] it was 5.42% (active); in assay [5], 56.3%; in assay [6], 1.6% (active). In addition, the growth in assay [7] was 20.8%; in assay [8] it was 41.2%; in assay [9], -3.85% (active); in [10] it was 9.81% (active); in assay [11], 8.27% (active); in [12], 56.6%. For the same compound, the growth was 23.5% in assay [13]; 9.52% (active) in [14]; 41.2% in assay [15]; 11.7% in assay [16]; -8.75% (active) in assay [17]; 53.1% in assay [18]. Further, the growth in assay [19] was 10.3%.
On to `CN1CCN(Cn2nc(-c3cc(Cl)cc(Cl)c3Cl)oc2=S)CC1`, for which the growth in [1] was 90%; in assay [2], 96%; in [3], 101%; in [20], 93.9%; in assay [4] it was 102%; in assay [5], 119%. The growth in assay [6] is 91.1%; in assay [7] it was 104%; in assay [8], 94.5%; in [9] it was 110%; in [10], 108%; in assay [11] it was 68.8%. The growth in [12] was 101%; in assay [13], 94.4%; in assay [14], 99.5%; in assay [15] it was 109%; in assay [16] it was 87.7%; in assay [17] it was 106%. Also, the growth in assay [18] is 77.8%; in [19] it was 107%.
For the compound `CC(=O)O[C@H]1CC[C@@]2(C)C(=CC[C@@H]3[C@@H]2CC[C@]2(C)C(Cl)=C(c4nc5ccc(Cl)cn5c4NC(C)(C)C)C[C@@H]32)C1`, the growth is 88.1% in assay [1]; 92.3% in assay [2]; 96.1% in assay [3]; 99.9% in assay [4]; 15.6% in assay [5]; 86.8% in [6]. The growth was 89.5% in [7]; 85% in assay [8]; 103% in assay [9]; 95.8% in [10]; 85.4% in assay [11]; 66.7% in assay [12]. Moreover, the growth in assay [13] was 87.5%; in assay [14] it was 90.1%; in assay [15], 101%; in assay [16], 93.2%; in assay [17] it was 97.6%; in assay [18] it was 98.9%. For the same compound, the growth in assay [19] was 93.1%.
For `CCOC(=O)c1c(N)sc2cc(O)ccc12`, the growth in assay [1] is 95.2%; in assay [2] it was 110%; in [3], 91.1%; in [4], 112%; in [5], 121%; in assay [6] it was 80%. For the same compound, the growth was 99.7% in assay [7]; 104% in [8]; 112% in assay [9]; 89.2% in assay [10]; 89.9% in assay [11]; 118% in [12]. Further, the growth in assay [13] was 106%; in [14], 115%; in assay [15] it was 105%; in [16], 96.3%; in assay [17], 106%; in assay [18], 115%. The growth in assay [19] is 108%.
As for `Cc1oc2ccc(O)c(CN3CCCCCC3)c2c1C(=O)Nc1ccc(C(F)(F)F)cc1`, the growth in assay [1] is 69.9%; in assay [2], 72.4%; in [3], 69.3%; in assay [20], 70.4%; in [4] it was 51.5%; in [5] it was 34.9%. The growth in assay [6] was 72.5%; in [7], 61.2%; in assay [8] it was 49.5%; in assay [9] it was 48.7%; in [10], 64.8%; in [11], 29.6%. Also, the growth in assay [12] was 49.9%; in assay [13], 49%; in assay [14] it was 50.4%; in assay [15], 75.4%; in assay [16] it was 48.8%; in assay [17], 61.2%. For the same compound, the growth in assay [18] is 82%; in [19] it was 58.1%.
Turning to `COc1ccc(S(=O)(=O)NC2c3ccccc3CC2O)cc1OC` (centres undefined), the growth in assay [1] is 103%; in [2], 102%; in assay [3], 109%; in assay [4], 109%; in assay [5], 109%; in assay [6], 99%. Besides, the growth in assay [7] was 102%; in assay [8] it was 104%; in [9] it was 119%; in [10] it was 111%; in assay [11] it was 102%; in [12], 110%. Besides, the growth in assay [13] is 112%; in [14], 117%; in assay [15], 93.6%; in [16], 98.3%; in assay [17], 101%; in [18], 111%. Besides, the growth in [19] is 99.1%.
